# HP1b binding inh – HTS for Inhibitors of HP1-beta Chromodomain Interactions with Methylated Histone Tails. AlphaScreen HP1-beta / biotin-H3K9me3 peptide binding. Potency, µM (top dose mostly 114 µM), inactives show at the top dose activity change, negative = inhibition, usual class: inhibitors. 0.56% of 390,000 active. AID 540317, 2011; note: nearly all actives have a fitted effect of over 70% in size
#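 AlphaScreen: HP1-beta (50 nM) preformed 30 min with biotin-H3(1-18)K9me3 peptide (50 nM) in PBS pH 7.4, 0.01% Tween-20. Compound added for 30 min at RT, then streptavidin donor/nickel chelate acceptor beads (10 ug/mL) for 30 min.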
# G9a inh – qHTS Assay for Inhibitors of Histone Lysine Methyltransferase G9a; AID 504332, 2011; G9a H3K9 monomethylation, AlphaScreen, 2 h; 8.8% of 350,000 active; Potency, µM (top dose mostly 102 µM), for the others: at the highest dose activity, negative = inhibition, usual class: inhibitors; Histone-lysine N-methyltransferase EHMT2 (Homo sapiens), Q96KQ7; note: % is set by controls: 0 for no effect and ±100 for the full control effect; nearly all actives have a fitted effect of over 75% in size
#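 Chemiluminescent proximity detection of H3K9 monomethylation, read after 10 min bead incubation in the dark. Reaction: 20 nM G9a, 500 nM biotin-H3K9 peptide, 20 uM SAM cofactor, 2 h, room temperature, following 15 min enzyme-compound preincubation.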
# BAZ2B block – qHTS Assay for Inhibitors of BAZ2B; AID 504333, 2011; 4.4% of 360,000 active; AlphaScreen BAZ2B-H3K14Ac peptide displacement; Potency, µM (series often up to 114 µM), for inactives: top-dose activity change, negative = inhibition, hits mostly inhibitors; Bromodomain adjacent to zinc finger domain protein 2B (Homo sapiens), Q9UIF8; note: % is set by controls: 0 for no effect and ±100 for the full control effect; nearly all actives have a fitted effect of over 60% in size
#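 Complex of BAZ2B and biotin-H3K14Ac (50 nM apiece) forms over 30 min at RT, then faces library compounds up to 110 uM for another 30 min; AlphaScreen beads added, 20 min dark incubation, luminescence read.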
# Sfp PPTase inh – qHTS Assay for Inhibitors of Bacillus subtilis Sfp phosphopantetheinyl transferase (PPTase); 4'-phosphopantetheinyl transferase ffp (Bacillus subtilis), Q9F4F7; Potency, µM, for inactives: largest response in the series, negative = inhibition, actives largely listed as inhibitors; Biochemical Sfp PPTase activity, qHTS; AID 1490, 2009; 3.5% of 310,000 active;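 note: the enzyme is Sfp with the accession as filed and its product quenches rhodamine fluorescence; 0% = enzyme reaction without inhibitor and -100% = no enzyme wells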
#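 Step 1, compound plus 15 nM Sfp-PPTase, 15 min, room temperature. Step 2, add rhodamine-CoA (5 uM) and BHQ-2-YbbR (12.5 uM). Step 3, read 525/598 nm fluorescence at 0 and 30 min.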
# JMJD2A Tudor – qHTS Assay for Inhibitors of JMJD2A-Tudor Domain. AlphaScreen JMJD2A-Tudor / H3K4me3 peptide binding. Potency, µM (doses to about 114 µM), inactives show at the top dose activity change, negative = inhibition, most hits filed as inhibitors. 4.4% of 390,000 active. AID 504339, 2011; note: % is set by controls: 0 for no effect and ±100 for the full control effect; nearly all actives have a fitted effect of over 50% in size
# * marks the source's active call; other numbers are inactive results; ? = inconclusive; nt = no result given; ! = repeats disagree; [ ] = dose if it differs, or a comment. The list is not random: actives were taken first. Their share in the collection is about 12%. Calls come from the whole dose curve; as a rule, active = well fitted curve in the direction sought with a large enough effect; inconclusive = small, poorly fitted or top-dose-only effect, or another doubt; inactive = no such curve, though single readings can be large; an effect the other way counts as inactive or inconclusive. Potency is the fitted concentration of half-maximal effect.
SMILES,HP1b binding inh,G9a inh,BAZ2B block,Sfp PPTase inh,JMJD2A Tudor
COc1ccc(-c2cc(C)nc3c(-c4ccc(OC)c(OC)c4)c(C)nn23)cc1,-20%,14µM*,20µM*,nt,28µM*
CCC(C)n1c(SCC(=O)N(CC)c2c(N)n(Cc3ccccc3)c(=O)[nH]c2=O)nc2ccccc2c1=O (centres undefined),43%,nt,nt,nt,-18%
CCOc1ccc(NC(=O)/C(C=Nc2ccccc2)=C(\C)O)cc1,-15%,45µM*,-15%,-22%,?
CCC1(CC)Cc2ccccc2C(CC(=O)N2CCOCC2)=N1,-24%,40µM*,56µM*,-14%,22µM*
CCS(=O)(=O)N1CC(=O)N(c2ccccc2C)C(C)(C(=O)NC2CCCCC2)C1 (centres undefined),-9%,5%[59 µM],4%,nt,-10%
C#CCOCCOCCOCCNc1nc(N2CCN(C(=O)CCCCCCCCCCNC(=O)[C@H](CO)n3cc(CCCCCN)nn3)CC2)nc(N2CCN(C(=O)CCCCCCCCCCNC(=O)[C@H](CCCN=C(N)N)n3cc(C[C@@H](C)CC)nn3)CC2)n1,nt,3%[2.33 µM],50µM*,nt,nt
CCN1C(C(=O)c2ccccc2)=C(OC(=O)C(C)C)c2ccccc2S1(=O)=O,29%,-16%[59 µM],-26%,nt,-29%
COc1ccc(-n2cnnc2SCC(=O)c2ccc(S(=O)(=O)N3CCOCC3)cc2)cc1,19%,-93%,-7%,56µM*,-9%
O=C(NN=Cc1ccc(F)cc1)c1cccc(S(=O)(=O)N2CCCC2)c1,15%,nt,nt,nt,-12%
CCN(CC)c1nc(N(CC)CC)[nH]c(=O)n1,32%,nt,nt,nt,0%
COc1ccc(C2c3c(ncn(CCCO)c3=N)Oc3ccc4ccccc4c32)cc1 (centres undefined),7%,-19%,-34%,-23%,?
O=C(/C=C/c1ccc(-c2ccccc2[N+](=O)[O-])o1)c1ccco1,40µM*,14µM*,40µM*,?,18µM*
Cc1ccccc1NC(=O)c1sc2nc3c(cc2c1N)CN(Cc1ccccc1)CC3,45%,?,-9%,nt,0%
CC(=O)c1cccc(NC(=S)N2CCN(S(=O)(=O)c3ccc(F)cc3)CC2)c1,14%[57 µM],28µM*,-13%,-20%,-3%
Cc1cccc(C(=O)NC2=NCCS2)c1,79%,nt,-1%,-3%,-7%
C/C(=N\O)c1ccc2c3c([nH]c2c1)CCCC3,-15%,?,40µM*,-9%,?
NS(=O)(=O)c1ccc(-n2ncc3c(=O)[nH]c(SCC(=O)Nc4nccs4)nc32)cc1,11%,45µM*,-25%,3%,-25%
CCOC(=O)c1cc2c(=O)n3ccccc3nc2n(C)c1=NC(=O)c1c(-c2ccccc2Cl)noc1C,55%,32%[59 µM],9%,nt,-15%
CCOC(=O)C1CCCN(c2c(C(=O)c3ccccc3)cnc3ccc(OC)cc23)C1 (centres undefined),39%,56µM*,?,-4%,-32%
COc1ccc(Cc2nc3ccc(C(=O)NCC(C)(C)OC)cc3o2)cc1,35%,nt,2%,14%,-5%
Nc1nc(SCC(=O)c2cccc([N+](=O)[O-])c2)n[nH]1,11%,2.5µM*,-27%,?,-12%
CCc1nc2ccccc2c(C(=O)OCC(=O)N2CC(C)OC(C)C2)c1C (centres undefined),21%,-28%,9%,nt,-8%
CCOC(=O)C(=NCCCN(C)C)NNc1ccc(Br)cc1,-3%,7.1µM*,4%,17%,-11%
COc1cc(/C=C2\C(=N)N3N=C(C)SC3=NC2=O)cc(OC)c1OCCOc1ccccc1C,-7%,12%[0.501 µM],-9%,2%,-27%
Cc1ccc(NC(=O)COc2ccc(-c3nn(C)c(=O)c4ccccc34)cc2)c(C)c1,32%,7%[59 µM],-2%,nt,-2%
SMILES,HP1b binding inh,G9a inh,BAZ2B block,Sfp PPTase inh,JMJD2A Tudor
COc1ccc(C(=O)OC2=C(C(=O)c3ccccc3)N(C)S(=O)(=O)c3ccccc32)cc1OC,-5%,20µM*,?,nt,-30%
Cn1c(C(=O)Nc2ccc3c(c2)OCO3)cc2sccc21,-18%,32µM*,-38%,-5%,?
O=C(Nc1ccc(-c2n[nH]c(=S)o2)cc1)c1ccccc1Br,22%,8.9µM*,-1%,-7%,-4%
COc1ccc(/C=c2\s/c(=C/C(=O)c3ccc(C)cc3)[nH]c2=O)c(OC)c1,8%,-15%,-3%,-19%,-16%
CC(SCc1nc2sc3c(c2c(=O)[nH]1)CCCC3)C(=O)Nc1ccccn1 (centres undefined),31%,50µM*,6%,nt,-13%
ClCc1nc2ccccc2c2ccccc12,45%,71µM*,-1%,6%,1%
CCOc1ccc(-n2c(C)cc(/C=N/N(C)C)c2C)cc1,-18%,45µM*,?,11%,45µM*
Cc1ccccc1-c1nc(CS(=O)(=O)CC(=O)NCc2ccc3c(c2)OCO3)c(C)o1,43%,50µM*,-9%,0%,-16%
Cn1c2cc(CO)sc2c2cnn(Cc3ccccc3F)c(=O)c21,nt,nt,nt,nt,-2%
CCCc1nc2sc3c(N4CCCCC4)ncnc3c2c2c1CCCC2,43%,0%[59 µM],3%,nt,13%
O=C(NNC(=O)c1ccccc1O)c1ccc(S(=O)(=O)Nc2ccccc2)cc1,38%,-1%,-3%,nt,-18%
N#CC1=C(S)N(c2ccc(F)cc2)C(c2cccs2)NC1=O (centres undefined),38%,16µM*,5%,56µM*,-20%[57.1 µM]
COc1ccc(C(=O)OCC(=O)c2c(N)n(C)c(=O)n(C)c2=O)cc1OC,22%,-24%,-8%,16%,1%[57.1 µM]
COc1cccc2sc(N(C)c3ccccc3)nc12,30%,-38%,0%,71µM*,-3%
Cc1ccccc1Nc1nc(N)nc(COC(=O)/C=C/c2ccco2)n1,10%,50µM*,?,-29%,-26%
COc1cc(NC(=O)C2=CC(c3ccc(F)cc3)=NS(=O)(=O)N2C)cc(OC)c1OC,50%,-36%[59 µM],3%,nt,1%
O=C(COC(=O)c1ccc(-c2ccc([N+](=O)[O-])cc2)o1)NC(=O)NC1CCCCC1,-11%,40µM*,-6%,?,-31%
COc1ccc(C)cc1NC(=O)CN1CCN(S(=O)(=O)c2ccc(C(C)C)cc2)CC1,20%,-4%[12.7 µM],12%,3%,-9%
CC(OC(=O)c1cc(=O)c2ccccc2o1)C(=O)Nc1ccc(N(C)C)cc1 (centres undefined),16%,3.2µM*,-2%,nt,?
CCOC(=O)/C(N=Nc1sc(C(=O)OCC)c(C)c1C(=O)OCC)=C(\C)O,nt,-9%[59 µM],-10%,-1%,nt
COc1cc(SC)ccc1C(=O)OCC(=O)N1CC(=O)Nc2ccccc21,13%,nt,nt,nt,-10%
CC1CC(C)(C)N(C(=O)NC2CCCCC2)c2ccccc21 (centres undefined),20%,-9%[59 µM],7%,5%,-12%
CC1(C)CC(=O)C2=C(C1)OC(N)=C(C#N)C21CCN(C(=O)OCc2ccccc2)CC1,4%,-33%[2.33 µM],11%,-3%,-23%
COC(=O)CSc1nc(-c2ccccc2)cc(-c2ccco2)c1C#N,9%,8%[0.501 µM],71µM*,?,?
